Screens (PubChem BioAssay)
Shiga inhibitor = A qHTS for Small Molecule Inhibitors of Shiga Toxin; Vero cells, Shiga toxin protein synthesis inhibition reporter; inhibition, % at 38.7 µM; actives 9.2% (n = 290,000); AID 2315, 2010; in the data active means inhibition mostly above about 28%, no sharp cut-off; inactive means mostly below about 43%; further: 0% is about no effect
Lassa entry inh = qHTS for Inhibitors of binding or entry into cells for Lassa Virus; Lassa virus pseudotype entry inhibition, cell reporter; Potency, µM (highest dose often 37.9 µM), for the others: at the highest dose activity change, negative = inhibition, actives largely listed as inhibitors; actives 1.2% (n = 300,000); AID 540256, 2011; calls by dose curve; tested in HEK293 cells; further: potency means the concentration at half of the fitted maximal effect; on the % scale 0 is the no-effect control and ±100 the full control effect; nearly all actives have a fitted effect of over 50% in size
Marburg entry inh = qHTS for inhibitors of binding or entry into cells for Marburg Virus; Marburg virus pseudotyped entry inhibition, cell reporter; Potency, µM (series often up to 37.8 µM), for inactives: top-dose activity change, negative = inhibition, hits mostly inhibitors; actives 1.8% (n = 300,000); AID 540276, 2011; calls by dose curve; tested in HEK293 cells; further: potency means the concentration at half of the fitted maximal effect; on the % scale 0 is the no-effect control and ±100 the full control effect
Pf growth 96h = Primary qHTS for delayed death inhibitors of the malarial parasite plastid, 96 hour incubation. P. falciparum luciferase reporter growth, 96 h. Potency, µM (top dose mostly 28.7 µM), without a hit: at the highest dose activity change, negative = inhibition, usual class: inhibitors. actives 6.9% (n = 320,000). AID 504834, 2011; further: potency means the concentration at half of the fitted maximal effect; on the % scale 0 is the no-effect control and ±100 the full control effect
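Delayed-death screen, second-generation endpoint: infected erythrocytes, 2% hematocrit, 0.05% parasitemia final; 96 hours at 37 C, 5% CO2; luciferase detection reagent; luminescence decrease equals reduced growth.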
CHX counter-1 = Cycloheximide Counterscreen for Small Molecule Inhibitors of Shiga Toxin; cell reporter, cycloheximide protein synthesis inhibition counterscreen; max response, %; actives 12% (n = 300,000); in the data active means max response mostly above about 13%, no sharp cut-off; inactive means mostly below about 14%; further: read at 38.3 µM for the half of the compounds with a filed dose; 0% is about no effect
Pf growth 48h = Primary qHTS for delayed death inhibitors of the malarial parasite plastid, 48 hour incubation; P. falciparum luciferase growth in erythrocytes, 48 h; Potency, µM (series often up to 28.7 µM), without a hit: at the highest dose activity change, negative = inhibition, hits mostly inhibitors; actives 5.9% (n = 310,000); further: potency means the concentration at half of the fitted maximal effect; on the % scale 0 is the no-effect control and ±100 the full control effect
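Luminescence readout; reporter = integrated firefly luciferase in P. falciparum. RBC culture at 2% hematocrit, 0.1% parasitemia final, 37 C/5% CO2; decreased signal taken as growth inhibition.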
CHX counter-2 = Cycloheximide Counterscreen for Small Molecule Inhibitors of Shiga Toxin (Confirmatory); shares compounds with Shiga inhibitor; Cycloheximide counterscreen, protein synthesis reporter, Shiga toxin assay; Potency, µM (series often up to 38.3 µM), without a hit: at the top dose activity (activation), actives largely listed as activators; actives 3% (n = 510); AID 2318, 2010; calls by dose curve; further: potency means the concentration at half of the fitted maximal effect; 0% is about no effect
* hit, by the source's call; ? = inconclusive; . = no result shown; ! = not confirmed by another sample; [ ] = dose if it differs, or a comment. A selection: hits, their analogues and other compounds. The true share with any hit is near 19%. Unless noted, the call rests on the fitted dose curve; in most records, active means well fitted inhibition curve with a large enough effect; inconclusive means small, poorly fitted or top-dose-only effect, or another doubt; inactive means no such curve, though single readings can be large or run the other way.

SMILES | Shiga inhibitor | Lassa entry inh | Marburg entry inh | Pf growth 96h | CHX counter-1 | Pf growth 48h | CHX counter-2
COc1cccc(C(C(=O)NC2CCCC2)N(C(=O)c2ccco2)C2CC2)c1OC (stereo unspecified) | 35* | -3% | -2% | 62% | -2 | -1% | 2%
CC(=O)N1CCc2cc(S(=O)(=O)NC(CC(C)C)C(=O)Nc3ccc4c(c3)OCCO4)ccc21 (stereo unspecified) | 79* | 3% | 9% | 34% | 7 | -10% | 1%
Cc1ccc(C(=O)N2CCN(S(C)(=O)=O)C2)cc1 | -12 | -2% | ? | 3%[5.75 µM] | 7 | 17% | .
O=C(NCc1ccc(F)cc1)C1CC(=O)N(Cc2ccco2)C1 (stereo unspecified) | 6 | 2%[46.1 µM] | 16%[46.1 µM] | 1% | 13 | 0% | .
COc1cc(O)c2c(c1)oc(=O)c1c3cc(O)c(O)cc3oc21 | 33* | . | . | . | 21*! | . | 8%
O=C(NCC1CCCO1)Nc1ccc2c(c1)OCO2 (stereo unspecified) | 43* | . | . | ? | 7 | 82% | ?
Cc1nc(SCc2ccc([N+](=O)[O-])cc2)nc2ccccc12 | -1 | 3% | -17% | -12% | 1 | -9% | .
CN1CCN(S(=O)(=O)c2cccc(C(=O)N(C)C(c3ccccc3)c3ccccc3)c2)CC1 | . | -4% | -13% | ? | . | ? | .
Cc1ccc(NC(=O)c2ccc(Cn3cc(Br)cn3)o2)cc1 | 38* | 7% | 2% | 7% | 8 | -12% | 3%
O=C1CC(SCc2nc3ccccc3[nH]2)C(=O)N1c1ccc(Cl)cc1 (stereo unspecified) | -15 | 7% | -3% | 4% | 2 | 17% | .
CCn1c(SCC(=O)Nc2cc(C)on2)nnc1-c1cccc(C)c1 | 93* | -1%[46.1 µM] | 24%[46.1 µM] | ? | 1 | 3% | -5%
CC(C)(C)C1CCC2(CC1)NC(CO)(CO)CO2 (stereo unspecified) | -1 | 3% | 4% | ? | -1 | 18% | .
O=C1c2ccccc2C(=O)c2c1cccc2-n1nnc2ccccc21 | -6 | 8% | 3%[46.1 µM] | -26% | -4 | ? | .
CN1CCN(C(=O)c2ccc(-n3cccc3)cc2)CC1 | 32* | -5% | 8% | 37% | 8 | 31% | 3%
COc1ccccc1N(CCC#N)C(=O)CSc1nc(-c2ccccc2)cn1N | 75* | -9% | ? | ? | -2 | ? | 0%
CCOC(=O)C1CCCN(c2nc3ccccc3nc2C(C#N)C(=O)OCC)C1 (stereo unspecified) | 133* | -19% | -15% | 7.4µM* | -1 | ? | -3%
Cc1ccsc1C(=O)N1CCc2ccccc2C1 | 36* | . | . | 11% | 15 | 26% | ?
Cc1cc2ccccc2n1CCNC(=O)c1cccc(Cl)c1 | . | -2%[46.1 µM] | -17%[46.1 µM] | . | . | . | .
Cc1ccc(SCC(=O)OCC(=O)N(C)CC(=O)Nc2ccccc2Cl)cc1 | . | 7% | ? | 31% | . | -19% | .
O=C(/C=C/c1cn(CC(O)CN2CCCCC2)c2ccccc12)c1cccs1 (stereo unspecified) | 32* | ? | ? | ? | 5 | 8.3µM* | 3%
CC(=O)c1ccc(N(C(=O)CNC(=O)c2ccco2)C(C(=O)NC2CCCC2)c2ccncc2)cc1 (stereo unspecified) | -6 | 3% | -12%[46.1 µM] | 10% | -2 | 34% | .
O=C(Nc1nc(N2C(=O)c3ccccc3C2=O)n(-c2ccccc2)n1)c1ccccc1 | 35* | -3% | 16% | 17% | 11 | 37% | -2%
CC1Cc2ccccc2N1C(=O)CSc1nnc(-c2cccc(Cl)c2)o1 (stereo unspecified) | . | 14%[46.1 µM] | 1%[46.1 µM] | . | . | . | .
CCOc1cc(S(=O)(=O)NCc2ccc3c(c2)OCO3)c(C)cc1C | -3 | 3% | -6%[46.1 µM] | 4% | -1 | 5% | .
Cc1ccc(-c2csc(NC(=O)c3ccc(C)o3)n2)cc1 | 71* | 0% | 5% | -1% | 9 | 19% | 1%
SMILES | Shiga inhibitor | Lassa entry inh | Marburg entry inh | Pf growth 96h | CHX counter-1 | Pf growth 48h | CHX counter-2
C=CCN1C2=NCCCN2c2ccccc21 | -6 | . | . | ? | 5 | -11% | .
O=C(Nc1ccncc1)c1cccc(S(=O)(=O)N2CCOCC2)c1 | . | 14% | -6% | 21% | . | 3% | .
CCOC(=O)c1c(C)n(C)c2cc(Br)c(O)c(O)c12 | 26 | . | . | ? | 8 | -15% | .
O=C(COCc1cc(-c2ccc3c(c2)OCO3)on1)N1CCN(c2ccccc2)CC1 | 40* | 8%[46.1 µM] | . | 10µM* | 7 | -12% | 1%
CC(=O)N1CCN(C23CC4CC(CC(C4)C2)C3)CC1 | 6 | . | . | 25% | -3 | -22% | .
CC(=O)c1cccc(NC(=O)c2ccc(NC(=O)CCS(=O)(=O)c3cccs3)cc2)c1 | 33* | 27%[46.1 µM] | -5%[46.1 µM] | 258% | -6 | ? | 2%
O=C(Nc1ccccc1)c1ccc[nH]1 | 40* | 4% | 3% | 65% | -2 | 28% | 4%
CCCCc1nc2n[nH]c(N)c2c2c1CSC(C)(C)C2 | -4 | -8% | ? | . | -2 | -5% | .
CCC(CC)C(=O)Nc1cccc(C(=O)NCCc2ccc(S(N)(=O)=O)cc2)c1 | -16 | -22% | 11% | -13% | -3 | . | .
CCCCCN(C(=O)CCC(=O)OCC(=O)N(C)c1ccccc1)c1c(N)n(CCCC)c(=O)[nH]c1=O | . | -5% | ? | 19% | . | 12% | .
Cc1ccccc1OCCCN1C(=O)C(=O)c2cccc(C)c21 | 28* | . | . | -18% | 6 | ? | -1%
Cc1noc(C)c1S(=O)(=O)Nc1cccc(CO)c1 | 45* | . | . | 28% | 0 | 21% | -1%
CCOc1ccccc1NC(=O)CCS(=O)(=O)c1cccs1 | 126* | -1%[46.1 µM] | 2%[46.1 µM] | 29% | -3 | 14% | -2%
COC(=O)c1sc(NC(=O)COc2cccc(C)c2)nc1C | 28* | -3% | 22% | 63% | -2 | 26% | 1%
CN(C)c1ccc(NC(=S)N2CCN(c3ncc(C(F)(F)F)cc3Cl)CC2)cc1 | 22 | -17% | ? | 48% | 16 | 96% | .
O=C(Nc1ccccc1)N1CCCCC1c1cccnc1 (stereo unspecified) | -12 | -3% | -13%[46.1 µM] | . | 0 | 11% | .
Cc1cc(C)c(S(=O)(=O)N2CCCC(C(=O)NC3CCCC3)C2)c(C)c1 (stereo unspecified) | -15 | -9% | -25%[46.1 µM] | 20% | -4 | -4% | .
Cc1c(C(=O)NCc2ccccc2)oc2ccc(S(=O)(=O)N3CCCC3)cc12 | 4 | . | . | ? | 1 | . | .
